PubChem BioAssay AID463188 (University of Pittsburgh Molecular Library Screening Center, 2010)
In all, about 1,300 compounds went through this assay and about 360 (28%) were called active.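 Rule for the calls: active = average inhibition of at least 50%, with Z-scores no higher than 3 in both the phospho-tyrosine peptide and fluorescence counterscreens; inactive = the rest.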 Many of the other results were omitted from the sample, so actives are more common in it than they were.

Assays:
[1] = Nef-activated Hck kinase blockers, duplicate retest – biochemical, Z-Lyte FRET, 384-well, p-Tyr peptide counterscreen, confirmation (AID 463188); conditions: Recombinant Hck-YEEI:Nef, Z-Lyte FRET kinase assay; measured here: p-Tyr peptide counterscreen; at 10 µM
[2] = molecular target: Tyrosine-protein kinase HCK (Homo sapiens) (UniProt P08631); assay: as above; conditions: Recombinant Hck-YEEI:Nef, Z-Lyte FRET kinase assay; at 10 µM; stronger effect = higher value
Tyrosine-protein kinase HCK (Homo sapiens), sequence (P08631 whole entry, looked up): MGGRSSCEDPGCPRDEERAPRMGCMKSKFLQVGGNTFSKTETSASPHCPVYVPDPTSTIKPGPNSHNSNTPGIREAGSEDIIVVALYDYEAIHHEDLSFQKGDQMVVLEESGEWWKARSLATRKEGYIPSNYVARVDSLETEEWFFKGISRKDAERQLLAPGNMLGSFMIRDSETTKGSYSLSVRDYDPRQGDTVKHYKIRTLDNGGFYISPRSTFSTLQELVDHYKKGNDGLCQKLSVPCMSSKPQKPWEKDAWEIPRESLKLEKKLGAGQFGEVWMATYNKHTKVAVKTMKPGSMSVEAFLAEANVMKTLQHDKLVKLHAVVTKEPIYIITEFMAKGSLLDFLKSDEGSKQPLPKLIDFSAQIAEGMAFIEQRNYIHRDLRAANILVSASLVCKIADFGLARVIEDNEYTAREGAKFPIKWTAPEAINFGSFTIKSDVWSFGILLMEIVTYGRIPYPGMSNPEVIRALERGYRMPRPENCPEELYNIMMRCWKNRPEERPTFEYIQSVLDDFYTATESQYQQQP

SMILES	z-score [1]	inhibition [2]
COc1cc(Cn2c(N)c(C(=O)NCc3ccco3)c3nc4ccccc4nc32)cc(OC)c1OC	25.8	46.4% (inactive)
O=C1NC(=O)N(Cc2ccco2)C(=O)/C1=C\c1ccc(-c2ccc(F)cc2)o1	0.915	68.2% (active)
